Reference: PubChem BioAssay AID493170 (National Center for Advancing Translational Sciences (NCATS), 2011)
Inconclusive results are not listed. A call without a number means that no potency is given here. Calls of active or inactive are those of the source. The call rests on the fitted dose curve; in most records, active means well fitted inhibition curve with a large enough effect; inconclusive means small, poorly fitted or top-dose-only effect, or effect the other way; inactive means flat fitted curve, though single readings scatter.

Molecular target: Ubiquitin carboxyl-terminal hydrolase 2 (Homo sapiens) (UniProt O75604)
Sequence (O75604 whole entry, looked up): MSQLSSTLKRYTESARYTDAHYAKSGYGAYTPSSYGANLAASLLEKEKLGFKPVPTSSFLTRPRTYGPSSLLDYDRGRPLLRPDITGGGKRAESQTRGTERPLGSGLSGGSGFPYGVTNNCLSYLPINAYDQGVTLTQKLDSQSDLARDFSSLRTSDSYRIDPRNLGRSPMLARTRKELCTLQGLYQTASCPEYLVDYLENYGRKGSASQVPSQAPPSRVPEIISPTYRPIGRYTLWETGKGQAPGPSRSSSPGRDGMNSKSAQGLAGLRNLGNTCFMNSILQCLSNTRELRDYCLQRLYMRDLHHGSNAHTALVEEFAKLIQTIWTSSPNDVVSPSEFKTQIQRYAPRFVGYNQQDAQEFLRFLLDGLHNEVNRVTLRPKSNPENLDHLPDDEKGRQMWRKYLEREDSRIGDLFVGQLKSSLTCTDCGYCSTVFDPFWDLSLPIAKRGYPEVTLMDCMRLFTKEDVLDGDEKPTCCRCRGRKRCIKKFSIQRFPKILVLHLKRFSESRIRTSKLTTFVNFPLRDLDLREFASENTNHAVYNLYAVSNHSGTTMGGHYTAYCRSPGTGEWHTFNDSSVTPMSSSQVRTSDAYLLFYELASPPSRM
Assay: Ub-rhodamine 110 based assay for inhibitors Ubiquitin-specific Protease USP2a; further: nearly all actives have a fitted effect of over 50% in size
Conditions: USP2a Ub-rhodamine110 cleavage, fluorescence; series mostly up to 38.3 µM
Outline: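 5 nM USP2a preincubated with compounds for 30 min at RT in 20 mM Tris-HCl pH 8.0, 2 mM CaCl2, 2 mM beta-mercaptoethanol, 0.05% CHAPS. Cleavage of 150 nM Ub-rhodamine 110 read kinetically (Ex 485/Em 531) for 7 min.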
Potency means the concentration at half of the fitted maximal effect.

Structure (SMILES) | Potency
CCCCC1CCC(C(=O)Nc2ccc(S(=O)(=O)Nc3nccs3)cc2)CC1 (centres undefined) | 10 µM (active)
CCOC(=O)C(C)Sc1nnc(Cn2c(=O)sc3ccccc32)n1-c1ccccc1 (centres undefined) | inactive
OCCN(Cc1ccccc1)c1ncnc2sccc12 | inactive
CCCCn1c(SCC(=O)N2CCC(C)CC2)nc2cc(S(N)(=O)=O)ccc21 | inactive
Cc1cc2c(c(=O)n1CC1CCCO1)C(c1ccco1)C(C#N)=C(N)O2 (centres undefined) | inactive
Cc1ccc(C2=NC(=O)/C(=C/c3cc(O)c(O)c(Br)c3)S2)cc1 | 1.58 µM (active)
COc1ccc(NC(=O)C2CC(=O)OC2c2ccccc2)cc1 (centres undefined) | inactive
COc1ccc(S(=O)(=O)N(C)CC(=O)Nc2cccc(C(C)=O)c2)cc1Cl | inactive
CCOC(=O)c1ccc(NC(=O)C2=C(C)Nc3nc(CCCO)nn3C2c2cccc(C)c2)cc1 (centres undefined) | inactive
Cc1cc(/C=C2\C(=N)N3N=C(c4ccco4)SC3=NC2=O)c(C)n1Cc1ccccc1 | 7.08 µM (active)
COCCCNC(=O)C1CCN(c2nc(C)cc(C)n2)CC1 | inactive
CC(C)c1ccc2c(c1)c(SC(C)(C)C)c(CC(C)(C)C(=O)O)n2Cc1ccc(Cl)cc1 | 7.08 µM (active)
COc1ccccc1C(=O)N1CCN=C1SC | inactive
CCOc1ccc(-c2ccc(/C=C3/C(=N)N4C(C)=CSC4=NC3=O)o2)c([N+](=O)[O-])c1 | 7.94 µM (active)
Cc1noc(NS(=O)(=O)c2ccc(N3CC(O)=C(c4ccccc4)C3=N)cc2)c1C | inactive
Cc1ccc(CSC2=Nc3ccccc3C3=NC(CC(=O)NCc4ccco4)C(=O)N23)cc1 (centres undefined) | 8.91 µM (active)
CC(=O)N1CCCc2cc(S(=O)(=O)CCC(=O)N3CCN(c4cccc(C)c4)C(C)C3)ccc21 (centres undefined) | inactive
Oc1c(Cl)cc(Cl)c(Cl)c1Cc1c(O)c(Cl)cc(Cl)c1Cl | 3.16 µM (active)
CC1CCc2c(sc3nc(CN4CCOCC4)nc(NS(=O)(=O)c4cccc([N+](=O)[O-])c4)c23)C1 (centres undefined) | 10 µM (active)
COc1cc(OC)cc(-c2c(C#Cc3ccsc3)c3cc(-c4ccc(OC)c(F)c4)ccc3n2C)c1 | inactive

Structure (SMILES) | Potency
CCC(C)NC(=O)CSC1=Nc2ccccc2C2=NC(c3ccccc3)C(=O)N12 (centres undefined) | inactive
Cc1[nH]c2ccccc2c1C(c1ccccn1)c1c(C)[nH]c2ccccc12 | inactive
Cc1cccc2c1N(CCCOc1ccc(C(C)(C)C)cc1)C(=O)C2=O | inactive
CNc1cccccc1=S | 10 µM (active)
CCN(CC)S(=O)(=O)c1ccc(Cl)c(NC(=O)COC(=O)c2c(C)noc2C)c1 | inactive
COC(=O)C1CCN(C(=O)COC(=O)CC(NC(N)=O)c2ccc(Cl)cc2)CC1 (centres undefined) | inactive
CC(C)(C)C1C=C(Sc2ccccc2)C(=O)O1 (centres undefined) | inactive
O=C(c1ccccc1)N1CCN(C2C3CC4CC(C3)CC2C4)CC1 (centres undefined) | inactive
O=C(Nc1ccc(Nc2ccncc2)cc1)c1ccc(Nc2ccnc3ccc([N+](=O)[O-])cc23)cc1 | 7.08 µM (active)
CCOC(=O)N1CCN(C(=O)CN(c2ccc(Oc3ccccc3)cc2)S(C)(=O)=O)CC1 | inactive
CCCn1c(C)cc(C)c(C#N)c1=O | inactive
COc1cccc(-n2c(SCc3cc(=O)oc4cc(O)c(O)cc34)nc3ccccc3c2=O)c1 | 1.58 µM (active)
C(=N\N(c1ccccc1)c1ccccc1)/c1ccccn1 | inactive
O=C1CCCc2nc(N3CCN(c4ccccc4)CC3)ncc21 | inactive
COc1cccc(/C=N/n2c(SC)nnc2-c2ccccc2)c1O | inactive
Cc1cc(C(C)(C)CC(C)(C)C)ccc1OCCOCC[N+](C)(C)Cc1ccccc1 | inactive
O=C(O)c1cccc(-n2cccc2/C=C2/NC(=O)N(c3ccc(Cl)cc3)C2=O)c1 | 4.47 µM (active)
Cc1cccc(NC(=O)NCc2ccc3c(c2)cc(C)n3C)c1 | inactive
Cn1c(C(=O)NCCN2CCOCC2)cc2c(=O)n(C)c3ccccc3c21 | inactive
